According to PubChem BioAssay AID687 (PCMD, 2007):
Screen size: about 33,000 compounds; about 95 (0.3%) were called active.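 The calls were made as follows: active = inhibition above 40% in the primary screen; inactive = the rest.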 The sample as a whole holds a higher share of actives than the screen did.

The compounds below were run against Coagulation factor XI (Homo sapiens) (UniProt P03951) (assay: human FXIa protease inhibitors, primary screen, biochemical, single compound per well (AID 687;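 also: 0% = enzyme without compound and 100% = blank wells lacking enzyme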)). Conditions: purified human FXIa, fluorogenic AMC substrate cleavage; at 10 µM; hits give high values.
Chain of Coagulation factor XI (Homo sapiens) (P03951 19-387 limits assumed): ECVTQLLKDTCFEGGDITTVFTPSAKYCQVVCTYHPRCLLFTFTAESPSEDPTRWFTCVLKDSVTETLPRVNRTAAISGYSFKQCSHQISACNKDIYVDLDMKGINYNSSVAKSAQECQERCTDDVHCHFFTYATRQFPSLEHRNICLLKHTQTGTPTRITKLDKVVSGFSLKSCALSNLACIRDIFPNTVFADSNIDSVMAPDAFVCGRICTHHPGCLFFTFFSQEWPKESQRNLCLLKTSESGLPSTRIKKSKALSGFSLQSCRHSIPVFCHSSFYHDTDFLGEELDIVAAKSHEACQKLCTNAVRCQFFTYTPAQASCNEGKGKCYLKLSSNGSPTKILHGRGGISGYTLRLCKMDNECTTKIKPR
Chain of Coagulation factor XI (Homo sapiens) (P03951 388-625 limits assumed): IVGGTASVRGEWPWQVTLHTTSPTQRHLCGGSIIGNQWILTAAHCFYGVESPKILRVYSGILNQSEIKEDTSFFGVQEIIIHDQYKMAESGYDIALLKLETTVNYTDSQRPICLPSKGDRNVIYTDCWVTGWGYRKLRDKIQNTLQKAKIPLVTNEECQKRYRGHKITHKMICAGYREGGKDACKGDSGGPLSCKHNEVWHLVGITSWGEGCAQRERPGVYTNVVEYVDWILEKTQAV

inhibition, inactive:
CCOC(=O)c1ccc(COC(=O)c2cc(=O)[nH]c3ccccc23)o1 0.06%, O=C(NCc1ccccc1)[C@@H]1CSC2c3ccccc3C(=O)N21 (stereo partly drawn) -6.84%, O=c1c2ccccc2nc(N/N=C/c2ccccc2)n1O 6.82%, COc1ccc(NC(=S)N2N=CCC2c2ccccc2)cc1 (stereo not drawn) 0.63%, O=C(NCCOc1ccccc1)c1ccccc1 -5.53%, COc1ccc(-c2nnc(SCC(=O)c3ccc4c(c3)OCCO4)o2)cc1 -2.7%, CC(=O)Nc1ccccc1OC(=O)N1CCOCC1 -4.74%, O=[N+]([O-])c1ccc(Oc2ccc(F)cc2Br)c2ccncc12 -2.08%, Cc1[nH]n(-c2ccc(Cl)cc2)c(=O)c1/C=N/n1c(C)nc2ccccc2c1=O 4.91%, O=C(Cc1c(F)cccc1Cl)N1CCN(C(=O)c2ccco2)CC1 2.75%, C=CCN(C(=O)Cn1ncc2c1-c1cc(C)ccc1OC2)c1ccccc1 7.94%, CCOc1ccc(C(=O)Nc2ccncc2)cc1 -1.05%, COc1ccccc1Nc1nc(N)nc(CN(C)C2CCCCC2)n1 -1.79%, COc1ccc(N2CCN(C(=O)CCc3nc(-c4ccc(C)cc4)no3)CC2)cc1 8.76%, CCOc1ccc(S(=O)(=O)N2CCCCCC2)c2ccccc12 -9.47%, CCOc1cccc(NC(=O)Cn2nc(-c3ccc4c(c3)OCCO4)ccc2=O)c1 -4.23%, CSc1ccccc1NC(=O)c1cc(C2CC2)on1 5.92%, Cc1cc(C)nc(N2C(=O)CC(Cc3ccccc3)C2=O)n1 (stereo not drawn) -0.09%, CC(C)(C)c1nc2ccccc2c(=O)n1N1C(=O)c2ccccc2C1=O 2.66%, Cc1cc(C(=O)Nc2c(C)nn(Cc3ccccc3)c2C)on1 9.91%, Cc1cc(C(=O)OC(C)C(=O)Nc2cccc(S(=O)(=O)N3CCOCC3)c2)c(C)o1 (stereo not drawn) -5.93%, CCOCc1nnc(NC(=O)CSc2ccc(C)cc2)s1 -2.27%, O=C(c1ccc(CN2CCOCC2)cc1)N1CCN(c2ccccc2F)CC1 3.59%, O=c1[nH][nH]c(C(F)(F)F)c1C=NCc1ccccc1Cl -12.4%, CCOc1ccc(C(=O)NCCCN2CCCC2=O)cc1 -9.62%, CCOC(=O)c1ccccc1NS(=O)(=O)c1ccc(OC)cc1 -1.8%, COc1ccc(N(CC(=O)NC2CCCCC2)S(=O)(=O)c2c(C)[nH]c(=O)[nH]c2=O)cc1 8.86%, COC(=O)C1=C(C)Nc2ncnn2C1c1cccnc1 (stereo not drawn) -8.85%, O=C(NC1CCCCC1)c1ccc(CNc2c(N3CCOCC3)c(=O)c2=O)cc1 -0.69%, CC(CN1CCOCC1)c1ccccc1 (stereo not drawn) 7.1%, CC(=O)Nc1cccc(Oc2cc(C#N)c(C#N)cc2N2CCOCC2)c1 2.12%, Cc1ccc(C2(C(F)(F)F)N=C3Sc4cc(C)cc(C)c4N3C(=O)N2)cc1 (stereo not drawn) -3.09%, Cc1ccccc1N1CCN(CCCOc2ccc3c(C)cc(=O)oc3c2)CC1 3.75%, O=C(C(NS(=O)(=O)c1cccc2nsnc12)c1ccccc1)N1CCN(c2ccccc2)CC1 (stereo not drawn) 4.95%, COCCn1c(C)cc(C2=NNC(=Nc3ccc(F)cc3)SC2)c1C -6.11%, CC(C)C(=O)Nc1nnc(Sc2ccc(N(C)C)cc2)s1 -3.42%, O=C(CCN1C(=O)c2ccccc2C1=O)Nc1cccc(F)c1 21.9%, Cn1c(CC(=O)Nc2ccccc2)nnc1SCC(=O)c1ccccc1 -6.46%, COc1ccc(CCN(C)CCN2C(=O)c3ccccc3C2=O)cc1OC -0.63%, COc1ccc2oc(=O)c(C(=O)N3CCCc4ccccc43)cc2c1 2.52%, O=C(CCc1ccccc1)NCc1cccnc1 23.1%, COC(=O)CNS(=O)(=O)c1ccc(OC)cc1 0.19%, CC(C)NC(=O)CSc1ccccc1C(=O)NCc1ccc2c(c1)OCO2 6.02%, Cc1cccc(C)c1NC(=O)CSc1nnc(-c2ccccc2)n1Cc1ccc2c(c1)OCO2 3.72%, C=CCn1c(SCc2c(C)noc2C)nc2sc3c(c2c1=O)CCC(C)C3 (stereo not drawn) -0.06%, CCC(=O)N(Cc1ccccc1)c1ccccn1 -8.8%, CCCNC(=O)NCc1ccc(N2CCCC2=O)cc1 -4.89%, CCCOc1ccc(C2NC(=O)NC(c3ccccc3)=C2C(C)=O)cc1OCC (stereo not drawn) -6.35%, COc1ccccc1N(C(=O)Cn1nnc2ccccc21)C(C(=O)NCc1ccco1)c1ccc(C)o1 (stereo not drawn) -1.36%, COc1cc(S(=O)(=O)N(Cc2cccs2)C2CC2)ccc1-n1cnnn1 6.31%, Cc1cc(C)n(-c2nnc(C)n2NC(=O)c2cccc(Cl)c2)n1 -1.74%, OCCN1CCOCCOCCN(CCO)CCN(CCO)CC1 29.9%, O=C(CCCn1c(SCC(=O)c2ccccc2)nc2ccccc2c1=O)NCC1CCCO1 (stereo not drawn) 7.29%, COc1ccc(C(=O)NNC(=O)c2cnccn2)cc1[N+](=O)[O-] -1.41%, O=C(NCc1ccc2c(c1)OCO2)C12CC3CC(CC(C3)C1)C2 -3.87%, Cc1ccc(S(=O)(=O)c2c(COC(=O)c3cccc(Cl)c3)c(-c3ccccc3)nn2C)cc1 6.1%, CCn1c(SCC(=O)Nc2ccc(OC)c(OC)c2)nnc1-c1c[nH]c2ccccc12 7.43%, CCOC(=O)c1cc2ccccc2nc1C -0.46%, Cc1ccc(OCC(=O)N/N=C\c2ccco2)c(C)c1 8.22%, O=C(CNS(=O)(=O)c1ccc(Br)s1)N1CCN(C(=O)c2ccco2)CC1 -4.45%, Cc1ccc(CNC(=O)C2CCCN2C(=O)NCc2ccccc2)cc1 (stereo not drawn) 26.7%, COC(=O)/C(=C\Nc1ccccc1)NC(=O)c1ccc(Cl)cc1Cl 7.22%, COc1cccc(OC)c1C(=O)Nc1ccc(N2CCCCC2)cc1 4.14%, COC(=O)c1ccc(Sc2ccc(F)cc2)c(N)c1 1.93%, COc1ccc(O)c(C(=O)c2cnc3onc(C(C)C)c3c2)c1 -2.11%, COCCn1c(=S)[nH]c2cc(C(=O)NCCc3ccc(OC)c(OC)c3)ccc2c1=O 1.93%, COc1ccc(-c2cc3nc(C)c(CCC(=O)NC(C)CCc4ccco4)c(C)n3n2)c(OC)c1 (stereo not drawn) 0.38%, CCOC(=O)C1=C(CSc2nccn2C)NC(=O)NC1c1ccc(OC)cc1 (stereo not drawn) -6.24%, CCc1ccc(CNC(=O)C2CC(=O)N(CCc3ccc(C)cc3)C2)cc1 (stereo not drawn) 1.74%, Cc1ccc(C(=O)N2CCN(C3CCCCC3)CC2)s1 -2.79%, Cc1cc(C)n(C(=O)CCNC(=O)c2ccccc2Cl)n1 -5.37%, CCN(CC)C(=O)CSc1nnc(C2CCCCC2)o1 5.02%, CCN1CC=C2C(C#N)=C(N)C(C#N)(C#N)[C@H](c3ccoc3)[C@H]2C1 1.2%, Cc1ccc(OCCCC(=O)Nc2ccc(N3CCOCC3)cc2)cc1 3.13%, Cc1cccc(C)c1NC(=O)CCCSc1nnc(-c2ccco2)n1-c1ccccc1 -0.71%, COC(=O)c1ccc(CSc2ccc3nnc(-c4ccccc4)n3n2)o1 1.01%, Cc1nc(NNC(=O)c2ccccc2)cc(-c2ccccc2)n1 -2.36%, O=C(COc1ccc(Cl)cc1)Nc1ccccc1CO 2.06%, CCCC(O)(c1ccc(OC)cc1)C(CN(C)C)c1ccccc1 (stereo not drawn) -1.37%, CC(NC(=O)Nc1ccccc1)c1ccccc1 (stereo not drawn) -3.02%, O=C1CSC(c2ccc(Cl)cc2)N1 (stereo not drawn) -2.99%, CN(C)CCNC(=O)C(C(=O)c1ccccc1)n1ccccc1=O (stereo not drawn) -0.81%, CC1(C)N=C(c2ccccn2)C(C)(C)N1O -1.83%, O=C(CSCc1ccccc1)N1CCc2ccccc21 1.56%, CCOC(=O)c1ccc(COC(=O)CCc2nc(-c3ccccc3)c(-c3ccccc3)o2)cc1 -0.92%, CC1(C)Cc2c(sc3nc(SCC(=O)NCc4ccccc4)n(-c4ccccc4)c(=O)c23)CS1 1.32%, CCCC(=O)C1CCN(Cc2ccccc2)CC1 9.51%, CC(C)(C)c1cc(=O)n2c(nc3ccccc32)[nH]1 2.42%, COC(C)(C)[C@]12CC(O)(C(C)C)ON1[C@H]1CCCCC1N2O (stereo partly drawn) 0.57%, CSc1nc(C)cc(SC(C(C)=O)C(=O)Nc2ccccc2)n1 (stereo not drawn) 0.47%, COc1cc2c(cc1OC)C(C(C)C)=NC(C)(C)C2 2.2%, CCOC(=O)c1cnc(SCC(=O)Nc2ccccc2C(=O)OC)nc1N -1.2%, CCOC(=O)c1cnc2sccn2c1=O 6.51%, c1ccc2[nH]c(NCCN3CCOCC3)nc2c1 -1.88%, O=C(Nc1ccc(Sc2ccc(Br)cc2)cc1)c1ccco1 5.67%, CC1CCCCC1NC(=O)C1CCCN1S(=O)(=O)c1cccc2nsnc12 (stereo not drawn) 7.4%, O=C(O)CCN=C1CCc2ccccc2N1 5.95%, CCC(CC)C(=O)N1CC(=O)Nc2ccc(Br)cc2C1c1ccccc1 (stereo not drawn) -3.26%, COc1ccc(-n2nc(C(=O)NCC(=O)Nc3cccc(C)n3)c3ccccc3c2=O)cc1 -9.02%, CCOc1cc(CN2CCN(C(=O)CC(C)C)CC2)ccc1OC 0.6%, O=C(CN1CCN(C(=O)c2ccco2)CC1)Nc1ccc2c(c1)OCO2 -13.2%, CC1CC(C)CN(C(=O)CSc2nnc(CSc3ncccn3)n2C)C1 (stereo not drawn) -0.18%

inhibition, active:
N#Cc1c(N)nc2c3c(sc(=N)c2c1N)NC(=O)CC3c1ccccc1Cl (stereo not drawn) 40.9%
